This experiment in a line: optical interference in Abeta FP readout, dose response, artefact control for IDE activator project, biochemical, fluorescence polarization (AID 588442). The conditions noted are these: FP artifact counterscreen, fluorescein-Abeta, no enzyme activity.

Potency and affinity values are given separately. Some structures have more than one record in an assay (separate samples or runs), and their calls can disagree. Unmarked numbers belong to inactive results.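 How the source made its calls: active means EC50 of 10 µM or lower; inactive means EC50 above 10 µM or not measured.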

The results in this text go back to PubChem BioAssay AID588442 (The Scripps Research Institute Molecular Screening Center, 2011).

For `C[n+]1c2cc(N)ccc2cc2ccc(N)cc21`, the EC50 is above 54.7 µM.
